# Source: paper PMC7862700, “An all-to-all approach to the identification of sequence-specific readers for epigenetic DNA modifications on cytosine”
# What was measured:
# Assay in all cases: DAPPL (digital affinity profiling via proximity ligation, sequencing); 10 mM Tris-HCl pH 7.5, 50 mM NaCl, 1 mM DTT, 4% glycerol, room temperature, 30 min; GST-TFs on glutathione beads, 16-mer random dsDNA library, 0.1% formaldehyde crosslink after washing; high values mean tight binding
# Settings in all cases: protein: recombinant; tags: N-terminal GST; dsDNA, one strand shown
# GABPA = target: T1, GABPA (Homo sapiens, UniProt Q06546 1-454)
# T1 sequence: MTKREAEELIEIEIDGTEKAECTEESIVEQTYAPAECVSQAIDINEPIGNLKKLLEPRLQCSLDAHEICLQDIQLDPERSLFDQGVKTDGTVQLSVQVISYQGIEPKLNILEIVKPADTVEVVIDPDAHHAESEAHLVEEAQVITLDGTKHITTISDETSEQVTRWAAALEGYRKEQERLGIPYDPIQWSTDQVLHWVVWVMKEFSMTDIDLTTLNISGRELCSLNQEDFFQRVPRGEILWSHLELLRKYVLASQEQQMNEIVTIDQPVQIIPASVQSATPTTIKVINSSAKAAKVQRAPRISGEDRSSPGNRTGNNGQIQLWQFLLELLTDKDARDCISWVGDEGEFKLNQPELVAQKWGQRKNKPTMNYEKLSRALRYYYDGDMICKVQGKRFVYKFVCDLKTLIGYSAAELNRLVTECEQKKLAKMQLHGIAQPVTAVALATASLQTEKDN
# Summary of the method: (§1)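 GST fusions of human transcription factors were expressed in yeast and captured with glutathione beads. Once given DNA barcodes and pooled alongside a tag-only sample, they were incubated for 30 min at room temperature with 200 nmole of a random double-stranded 16-mer DNA library in Tris/NaCl/DTT/glycerol buffer, then washed, crosslinked (0.1% formaldehyde), proximity-ligated, PCR-amplified and sequenced on an Illumina NextSeq500. The binding signal of each hexamer is its read frequency for a factor divided by its frequency for the tag-only sample.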
# ELF1 = ELF1 (Homo sapiens, UniProt P32519 1-619)
# Chain of ELF1 (P32519 whole entry): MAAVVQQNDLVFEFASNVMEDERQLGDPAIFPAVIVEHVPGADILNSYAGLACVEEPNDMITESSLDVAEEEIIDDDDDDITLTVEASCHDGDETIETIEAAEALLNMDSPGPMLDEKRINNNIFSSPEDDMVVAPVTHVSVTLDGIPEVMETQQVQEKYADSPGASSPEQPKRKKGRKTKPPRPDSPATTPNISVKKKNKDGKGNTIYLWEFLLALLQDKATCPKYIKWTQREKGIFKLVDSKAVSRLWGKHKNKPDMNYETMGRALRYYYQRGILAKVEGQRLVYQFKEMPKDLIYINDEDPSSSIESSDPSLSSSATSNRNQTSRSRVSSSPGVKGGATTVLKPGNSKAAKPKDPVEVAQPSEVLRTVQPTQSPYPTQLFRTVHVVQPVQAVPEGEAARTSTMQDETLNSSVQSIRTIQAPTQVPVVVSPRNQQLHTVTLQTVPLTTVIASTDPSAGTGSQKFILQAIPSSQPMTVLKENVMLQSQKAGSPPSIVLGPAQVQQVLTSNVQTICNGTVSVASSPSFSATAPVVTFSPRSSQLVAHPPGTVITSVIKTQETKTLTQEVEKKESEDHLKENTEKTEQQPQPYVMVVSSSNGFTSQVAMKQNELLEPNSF
# Summary of the method: as §1
# EHF = target: T2, EHF (Homo sapiens, UniProt Q9NZC4 1-300)
# T2 sequence: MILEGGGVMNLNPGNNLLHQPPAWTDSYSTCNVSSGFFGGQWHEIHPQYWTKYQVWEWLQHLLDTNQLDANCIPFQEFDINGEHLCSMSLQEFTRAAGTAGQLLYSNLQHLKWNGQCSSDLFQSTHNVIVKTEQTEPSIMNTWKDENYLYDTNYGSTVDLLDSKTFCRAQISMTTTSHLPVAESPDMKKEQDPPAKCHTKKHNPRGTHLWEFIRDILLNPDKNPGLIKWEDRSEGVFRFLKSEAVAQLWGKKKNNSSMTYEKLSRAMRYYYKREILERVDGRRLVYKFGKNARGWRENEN
# Summary of the method: as §1
# SPIB = SPIB (Homo sapiens, UniProt Q01892 1-262)
# Chain of SPIB (Q01892 whole entry): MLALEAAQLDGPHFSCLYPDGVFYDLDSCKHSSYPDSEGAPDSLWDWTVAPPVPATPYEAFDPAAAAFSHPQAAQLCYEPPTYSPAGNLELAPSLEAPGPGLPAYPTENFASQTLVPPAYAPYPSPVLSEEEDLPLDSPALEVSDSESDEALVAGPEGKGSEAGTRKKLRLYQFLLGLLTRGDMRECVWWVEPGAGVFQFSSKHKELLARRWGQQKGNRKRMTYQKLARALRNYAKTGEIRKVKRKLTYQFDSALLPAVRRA
# Summary of the method: as §1
# ELK3 = target: T3, ELK3 (Homo sapiens, UniProt P41970 1-407)
# T3 sequence: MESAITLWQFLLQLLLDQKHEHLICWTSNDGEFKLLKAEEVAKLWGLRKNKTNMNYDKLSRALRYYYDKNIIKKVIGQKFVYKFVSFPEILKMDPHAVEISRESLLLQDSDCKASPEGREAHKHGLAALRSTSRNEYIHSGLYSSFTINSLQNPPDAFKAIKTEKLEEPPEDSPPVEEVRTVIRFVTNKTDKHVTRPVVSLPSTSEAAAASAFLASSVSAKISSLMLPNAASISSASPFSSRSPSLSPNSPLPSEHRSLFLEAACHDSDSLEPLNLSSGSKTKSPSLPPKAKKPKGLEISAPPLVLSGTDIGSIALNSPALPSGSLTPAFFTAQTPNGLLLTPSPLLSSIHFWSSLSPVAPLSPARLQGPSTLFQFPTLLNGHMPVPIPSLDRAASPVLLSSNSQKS
# Summary of the method: as §1
# SPIC = target: T4, SPIC (Homo sapiens, UniProt Q8N5J4 1-248)
# T4 sequence: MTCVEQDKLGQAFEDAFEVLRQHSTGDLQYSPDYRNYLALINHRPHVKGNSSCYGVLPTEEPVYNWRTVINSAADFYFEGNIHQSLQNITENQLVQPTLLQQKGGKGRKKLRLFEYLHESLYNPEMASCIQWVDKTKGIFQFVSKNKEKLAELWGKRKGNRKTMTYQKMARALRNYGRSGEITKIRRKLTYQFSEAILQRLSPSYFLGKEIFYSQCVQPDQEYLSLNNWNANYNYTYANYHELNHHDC
# Summary of the method: as §1
# ELF4 = ELF4 (Homo sapiens, UniProt Q99607 1-663)
# Chain of ELF4 (Q99607 whole entry): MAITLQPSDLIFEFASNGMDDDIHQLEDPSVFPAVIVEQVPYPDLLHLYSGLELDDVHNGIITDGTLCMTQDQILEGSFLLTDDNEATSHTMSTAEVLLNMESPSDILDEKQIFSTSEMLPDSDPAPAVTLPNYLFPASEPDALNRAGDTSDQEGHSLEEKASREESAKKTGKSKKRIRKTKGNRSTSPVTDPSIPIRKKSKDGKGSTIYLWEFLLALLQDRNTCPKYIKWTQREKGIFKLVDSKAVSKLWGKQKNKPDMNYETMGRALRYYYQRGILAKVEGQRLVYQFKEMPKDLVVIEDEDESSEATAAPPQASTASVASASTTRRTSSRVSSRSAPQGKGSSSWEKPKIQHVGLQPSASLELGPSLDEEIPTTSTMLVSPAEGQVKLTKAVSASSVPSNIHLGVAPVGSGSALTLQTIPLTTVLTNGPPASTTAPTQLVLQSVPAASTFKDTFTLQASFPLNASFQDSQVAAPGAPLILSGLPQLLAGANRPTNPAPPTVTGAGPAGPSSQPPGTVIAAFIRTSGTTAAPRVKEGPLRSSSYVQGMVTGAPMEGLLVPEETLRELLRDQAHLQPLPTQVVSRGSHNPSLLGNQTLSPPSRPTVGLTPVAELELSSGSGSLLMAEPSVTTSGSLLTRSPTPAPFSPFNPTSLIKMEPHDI
# Summary of the method: as §1
# ELK4 = target: T5, ELK4 (Homo sapiens, UniProt P28324-2 1-405)
# T5 sequence: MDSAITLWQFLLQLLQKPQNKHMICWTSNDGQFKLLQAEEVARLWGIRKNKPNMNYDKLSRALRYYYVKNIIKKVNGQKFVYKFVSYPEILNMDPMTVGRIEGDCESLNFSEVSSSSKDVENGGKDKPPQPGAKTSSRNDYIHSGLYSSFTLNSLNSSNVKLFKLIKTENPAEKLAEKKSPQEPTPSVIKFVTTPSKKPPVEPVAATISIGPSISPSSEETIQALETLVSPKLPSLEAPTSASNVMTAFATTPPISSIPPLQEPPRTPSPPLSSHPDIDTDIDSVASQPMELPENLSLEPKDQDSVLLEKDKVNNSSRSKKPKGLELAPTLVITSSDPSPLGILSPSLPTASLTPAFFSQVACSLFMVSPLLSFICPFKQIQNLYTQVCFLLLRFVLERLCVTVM
# Summary of the method: as §1
# ELF3 = target: T6, ELF3 (Homo sapiens, UniProt P78545 1-371)
# T6 sequence: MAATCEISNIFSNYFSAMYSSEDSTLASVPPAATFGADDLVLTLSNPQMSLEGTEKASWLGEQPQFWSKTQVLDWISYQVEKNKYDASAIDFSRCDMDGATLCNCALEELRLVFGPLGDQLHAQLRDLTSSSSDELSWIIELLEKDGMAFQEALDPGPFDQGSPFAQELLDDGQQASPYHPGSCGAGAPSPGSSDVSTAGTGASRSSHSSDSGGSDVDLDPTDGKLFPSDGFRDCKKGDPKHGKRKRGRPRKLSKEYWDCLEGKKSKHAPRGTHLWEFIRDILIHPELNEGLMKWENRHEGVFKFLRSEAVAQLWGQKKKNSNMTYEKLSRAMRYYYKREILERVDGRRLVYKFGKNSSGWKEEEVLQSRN
# Summary of the method: as §1
# ETV1 = ETV1 (Homo sapiens, UniProt P50549 1-477)
# Chain of ETV1 (P50549 whole entry): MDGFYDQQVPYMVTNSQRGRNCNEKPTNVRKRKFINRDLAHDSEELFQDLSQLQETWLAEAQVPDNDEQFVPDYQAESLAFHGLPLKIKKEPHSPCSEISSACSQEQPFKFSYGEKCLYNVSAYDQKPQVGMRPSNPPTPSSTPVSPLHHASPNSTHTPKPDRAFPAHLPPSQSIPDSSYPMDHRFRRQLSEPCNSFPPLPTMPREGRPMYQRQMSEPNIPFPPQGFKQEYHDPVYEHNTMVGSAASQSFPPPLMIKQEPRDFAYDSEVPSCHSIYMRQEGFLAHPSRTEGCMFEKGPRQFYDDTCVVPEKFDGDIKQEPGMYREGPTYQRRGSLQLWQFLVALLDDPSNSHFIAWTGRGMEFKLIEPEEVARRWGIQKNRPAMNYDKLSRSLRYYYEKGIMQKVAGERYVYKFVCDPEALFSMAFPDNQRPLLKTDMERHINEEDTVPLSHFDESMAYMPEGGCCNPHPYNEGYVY
# Summary of the method: as §1
# ERF = target: T7, ERF (Homo sapiens, UniProt P50548 1-548)
# T7 sequence: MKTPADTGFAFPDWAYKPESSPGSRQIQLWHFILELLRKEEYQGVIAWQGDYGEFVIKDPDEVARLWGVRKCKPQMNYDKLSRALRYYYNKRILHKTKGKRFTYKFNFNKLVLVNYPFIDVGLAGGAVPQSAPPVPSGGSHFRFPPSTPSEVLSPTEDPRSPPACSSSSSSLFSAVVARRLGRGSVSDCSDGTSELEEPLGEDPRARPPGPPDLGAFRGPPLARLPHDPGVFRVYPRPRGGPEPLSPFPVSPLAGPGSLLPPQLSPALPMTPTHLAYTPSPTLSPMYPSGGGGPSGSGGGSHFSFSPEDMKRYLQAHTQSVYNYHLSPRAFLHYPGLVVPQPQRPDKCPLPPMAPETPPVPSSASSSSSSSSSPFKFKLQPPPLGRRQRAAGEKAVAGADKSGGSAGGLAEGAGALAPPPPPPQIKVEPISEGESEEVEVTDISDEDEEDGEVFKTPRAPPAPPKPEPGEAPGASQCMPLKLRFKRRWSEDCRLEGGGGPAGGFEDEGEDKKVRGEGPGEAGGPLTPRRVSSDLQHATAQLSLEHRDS
# Summary of the method: as §1
# ETV3L = target: T8, ETV3L (Homo sapiens, UniProt Q6ZN32 1-361)
# T8 sequence: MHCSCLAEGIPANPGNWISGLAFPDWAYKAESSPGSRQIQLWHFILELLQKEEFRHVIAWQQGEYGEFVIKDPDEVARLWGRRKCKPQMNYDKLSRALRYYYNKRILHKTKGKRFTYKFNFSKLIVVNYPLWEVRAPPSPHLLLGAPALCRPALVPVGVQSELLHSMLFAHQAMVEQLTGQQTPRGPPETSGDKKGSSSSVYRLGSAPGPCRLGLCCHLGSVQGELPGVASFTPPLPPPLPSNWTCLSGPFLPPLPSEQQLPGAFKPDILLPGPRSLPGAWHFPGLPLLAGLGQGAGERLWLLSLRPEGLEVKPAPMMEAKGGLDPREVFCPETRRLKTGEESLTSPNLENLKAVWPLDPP
# Summary of the method: as §1
# ETS2 = target: T9, ETS2 (Homo sapiens, UniProt P15036 1-469)
# T9 sequence: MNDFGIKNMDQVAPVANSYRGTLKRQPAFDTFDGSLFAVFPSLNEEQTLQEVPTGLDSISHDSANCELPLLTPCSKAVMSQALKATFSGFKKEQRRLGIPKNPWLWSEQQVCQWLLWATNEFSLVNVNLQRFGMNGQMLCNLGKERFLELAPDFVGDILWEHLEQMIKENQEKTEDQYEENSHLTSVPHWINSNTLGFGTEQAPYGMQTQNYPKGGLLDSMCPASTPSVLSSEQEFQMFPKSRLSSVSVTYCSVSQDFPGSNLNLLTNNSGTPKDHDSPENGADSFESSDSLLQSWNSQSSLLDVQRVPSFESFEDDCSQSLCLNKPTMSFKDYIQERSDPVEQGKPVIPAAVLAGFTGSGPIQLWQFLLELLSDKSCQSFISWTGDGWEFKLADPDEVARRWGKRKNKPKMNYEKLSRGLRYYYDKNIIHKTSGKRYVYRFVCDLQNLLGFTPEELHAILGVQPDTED
# Summary of the method: as §1
# SPDEF = target: T10, SPDEF (Homo sapiens, UniProt O95238 1-335)
# T10 sequence: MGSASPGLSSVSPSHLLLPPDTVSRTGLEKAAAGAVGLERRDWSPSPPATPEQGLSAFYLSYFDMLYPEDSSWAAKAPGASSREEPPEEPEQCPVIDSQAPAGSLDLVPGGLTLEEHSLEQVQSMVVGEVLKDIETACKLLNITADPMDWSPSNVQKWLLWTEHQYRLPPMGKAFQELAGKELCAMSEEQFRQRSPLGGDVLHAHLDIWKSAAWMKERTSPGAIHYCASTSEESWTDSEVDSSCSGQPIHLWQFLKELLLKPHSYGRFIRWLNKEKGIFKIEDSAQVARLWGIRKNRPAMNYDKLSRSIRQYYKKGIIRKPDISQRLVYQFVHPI
# Summary of the method: as §1
# ETV7 = target: T11, ETV7 (Homo sapiens, UniProt Q9Y603 1-341)
# T11 sequence: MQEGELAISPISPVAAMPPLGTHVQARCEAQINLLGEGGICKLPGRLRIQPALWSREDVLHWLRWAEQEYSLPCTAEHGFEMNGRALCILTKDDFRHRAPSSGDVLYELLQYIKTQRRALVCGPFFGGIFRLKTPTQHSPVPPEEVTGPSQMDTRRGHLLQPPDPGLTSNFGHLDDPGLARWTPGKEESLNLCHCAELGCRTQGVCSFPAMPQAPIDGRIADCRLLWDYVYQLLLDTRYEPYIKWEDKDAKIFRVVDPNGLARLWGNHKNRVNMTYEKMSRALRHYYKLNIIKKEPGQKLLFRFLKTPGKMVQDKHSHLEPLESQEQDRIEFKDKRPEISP
# Summary of the method: as §1
# ERG = target: T12, ERG (Homo sapiens, UniProt P11308 1-479)
# T12 sequence: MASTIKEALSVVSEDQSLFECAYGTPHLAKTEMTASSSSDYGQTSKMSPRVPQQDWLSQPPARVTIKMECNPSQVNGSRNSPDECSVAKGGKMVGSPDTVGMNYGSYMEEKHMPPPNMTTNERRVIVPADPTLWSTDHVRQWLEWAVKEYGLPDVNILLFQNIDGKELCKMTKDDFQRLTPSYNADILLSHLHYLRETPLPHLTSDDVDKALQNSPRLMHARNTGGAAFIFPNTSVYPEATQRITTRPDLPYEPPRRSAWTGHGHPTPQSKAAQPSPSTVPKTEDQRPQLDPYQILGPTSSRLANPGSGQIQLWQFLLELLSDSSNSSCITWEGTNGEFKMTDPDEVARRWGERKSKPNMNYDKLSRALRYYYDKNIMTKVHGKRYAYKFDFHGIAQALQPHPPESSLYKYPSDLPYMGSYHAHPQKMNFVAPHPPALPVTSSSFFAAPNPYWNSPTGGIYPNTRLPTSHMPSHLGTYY
# Summary of the method: as §1
Sequence,binding signal (GABPA),binding signal (ELF1),binding signal (EHF),binding signal (SPIB),binding signal (ELK3),binding signal (SPIC),binding signal (ELF4),binding signal (ELK4),binding signal (ELF3),binding signal (ETV1),binding signal (ERF),binding signal (ETV3L),binding signal (ETS2),binding signal (SPDEF),binding signal (ETV7),binding signal (ERG)
GCTAGT,"1.06 fold enrichment (6-mer frequency, TF over GST control)","1.16 fold enrichment (6-mer frequency, TF over GST control)","1.08 fold enrichment (6-mer frequency, TF over GST control)","1.09 fold enrichment (6-mer frequency, TF over GST control)","1.11 fold enrichment (6-mer frequency, TF over GST control)","1.2 fold enrichment (6-mer frequency, TF over GST control)","1.05 fold enrichment (6-mer frequency, TF over GST control)","1.07 fold enrichment (6-mer frequency, TF over GST control)","1.04 fold enrichment (6-mer frequency, TF over GST control)","1.02 fold enrichment (6-mer frequency, TF over GST control)","1.01 fold enrichment (6-mer frequency, TF over GST control)","1 fold enrichment (6-mer frequency, TF over GST control)","1.07 fold enrichment (6-mer frequency, TF over GST control)","1.07 fold enrichment (6-mer frequency, TF over GST control)","1.13 fold enrichment (6-mer frequency, TF over GST control)",
TAGACT,"1.02 fold enrichment (6-mer frequency, TF over GST control)","1.09 fold enrichment (6-mer frequency, TF over GST control)","1.04 fold enrichment (6-mer frequency, TF over GST control)",,,"1.03 fold enrichment (6-mer frequency, TF over GST control)",,,,"1.02 fold enrichment (6-mer frequency, TF over GST control)","1.07 fold enrichment (6-mer frequency, TF over GST control)","1 fold enrichment (6-mer frequency, TF over GST control)","1.02 fold enrichment (6-mer frequency, TF over GST control)",,"1.05 fold enrichment (6-mer frequency, TF over GST control)","1.05 fold enrichment (6-mer frequency, TF over GST control)"
